Assay results as given in ChEMBL document CHEMBL3988442, “University of Dundee, Small-Polar-MMV Screening Library” (2021).
For part of these data: Results with a measured potency or affinity are listed apart.

How the values were obtained:
Set-up in all cases: scale not given: direction of the effect not stated beside the values
[1] = biological target: Protein translocase subunit SecA (Escherichia coli (strain K12)) (UniProt P10408); assay: Assay to Identify E. coli SecA ATPase Inhibitors; assay type: functional; conditions: 30 µM
[2] = biological target: T1, Ubiquitin-activating enzyme e1, putative (Leishmania donovani (strain BPK282A1)) (UniProt E9BSI1); assay: Leishmania donovani Ubiquitin Activating Enzyme (LdE1); assay type: functional; conditions: 30 µM
T1 sequence (whole entry): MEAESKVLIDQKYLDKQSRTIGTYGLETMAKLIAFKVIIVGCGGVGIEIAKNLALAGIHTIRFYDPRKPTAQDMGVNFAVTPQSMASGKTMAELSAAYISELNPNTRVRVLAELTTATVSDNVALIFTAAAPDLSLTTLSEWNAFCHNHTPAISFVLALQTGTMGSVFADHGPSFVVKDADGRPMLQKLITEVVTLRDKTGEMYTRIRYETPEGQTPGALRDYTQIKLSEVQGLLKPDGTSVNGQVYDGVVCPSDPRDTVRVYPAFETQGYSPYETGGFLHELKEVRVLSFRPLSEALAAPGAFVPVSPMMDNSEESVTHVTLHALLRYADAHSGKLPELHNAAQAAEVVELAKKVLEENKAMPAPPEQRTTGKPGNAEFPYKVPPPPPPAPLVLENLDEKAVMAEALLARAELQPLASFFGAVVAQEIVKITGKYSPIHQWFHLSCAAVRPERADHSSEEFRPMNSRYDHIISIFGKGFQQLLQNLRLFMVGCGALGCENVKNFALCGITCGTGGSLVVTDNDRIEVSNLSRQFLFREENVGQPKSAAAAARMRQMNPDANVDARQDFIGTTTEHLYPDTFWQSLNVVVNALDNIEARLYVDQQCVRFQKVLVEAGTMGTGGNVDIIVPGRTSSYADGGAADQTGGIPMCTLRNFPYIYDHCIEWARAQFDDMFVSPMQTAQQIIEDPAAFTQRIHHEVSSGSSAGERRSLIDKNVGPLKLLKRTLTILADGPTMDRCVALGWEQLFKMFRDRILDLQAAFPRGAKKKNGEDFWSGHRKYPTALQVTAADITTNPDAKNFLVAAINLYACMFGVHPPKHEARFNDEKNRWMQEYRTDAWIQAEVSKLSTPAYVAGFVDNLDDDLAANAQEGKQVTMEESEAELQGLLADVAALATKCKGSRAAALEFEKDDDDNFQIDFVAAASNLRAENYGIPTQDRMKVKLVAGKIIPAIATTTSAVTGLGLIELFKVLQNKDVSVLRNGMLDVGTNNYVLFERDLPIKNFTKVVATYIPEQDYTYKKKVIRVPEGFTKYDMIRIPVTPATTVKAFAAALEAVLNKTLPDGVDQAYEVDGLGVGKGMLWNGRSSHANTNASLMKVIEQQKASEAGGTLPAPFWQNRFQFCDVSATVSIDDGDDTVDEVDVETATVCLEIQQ

[3] = biological target: T2, Aspartate--tRNA(Asp/Asn) ligase (Mycobacterium tuberculosis (strain ATCC 25618 / H37Rv)) (UniProt P9WFW3); assay: Assay for Asp RNA synthetase-1 from Mycobacterium tuberculosis; assay type: functional; conditions: 30 µM; also: in the data most compounds retested in dose-response had high values
T2 sequence (whole entry): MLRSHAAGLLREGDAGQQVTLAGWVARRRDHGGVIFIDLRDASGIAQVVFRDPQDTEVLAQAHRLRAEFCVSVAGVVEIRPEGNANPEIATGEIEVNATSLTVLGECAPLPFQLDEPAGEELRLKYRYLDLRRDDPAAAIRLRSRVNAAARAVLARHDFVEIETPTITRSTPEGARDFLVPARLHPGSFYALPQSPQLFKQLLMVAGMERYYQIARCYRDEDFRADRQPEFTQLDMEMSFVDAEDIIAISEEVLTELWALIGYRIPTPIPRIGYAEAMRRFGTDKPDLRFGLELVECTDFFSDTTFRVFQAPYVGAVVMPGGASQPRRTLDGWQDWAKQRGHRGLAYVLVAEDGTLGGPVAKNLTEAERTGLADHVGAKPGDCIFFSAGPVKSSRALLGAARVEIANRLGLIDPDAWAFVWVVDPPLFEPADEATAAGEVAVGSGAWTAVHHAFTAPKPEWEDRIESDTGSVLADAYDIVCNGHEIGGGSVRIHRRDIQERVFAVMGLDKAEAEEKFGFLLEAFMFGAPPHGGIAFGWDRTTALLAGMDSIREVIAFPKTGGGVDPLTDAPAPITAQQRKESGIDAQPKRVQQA

[4] = biological target: AMP-activated protein kinase, AMPK (Homo sapiens) (UniProt P54646+O43741+P54619+Q9UGJ0+Q9Y478+Q13131+Q9UGI9); assay: AMP-dependent Kinase enzyme assay. An in vitro enzyme assay that detects ADP turnover that is directly proportional to AMPK activity. This uses naive AMPK that is activated during the assay with MK-8722; assay type: functional; conditions: 30 µM
[5] = biological target: Sialic acid-binding Ig-like lectin 9 (Homo sapiens) (UniProt Q9Y336); assay: Hs-Siglec9 ALPHAscreen SOP 20170721; conditions: 10 µM
Trypanosoma cruzi = assay: Trypanosoma cruzi phosphomannomutase and mannose-1-phosphate guanylyltransferase assay; assay type: functional; conditions: 10 µM
[6] = biological target: T3, Arginase-2, mitochondrial (Homo sapiens) (UniProt P78540); assay: in vitro enzyme assay to detect the production of urea directly proportional to the activity of Arginase II; assay type: functional; conditions: 33.3 µM; also: in the data most compounds retested in dose-response had high values
T3 sequence (whole entry): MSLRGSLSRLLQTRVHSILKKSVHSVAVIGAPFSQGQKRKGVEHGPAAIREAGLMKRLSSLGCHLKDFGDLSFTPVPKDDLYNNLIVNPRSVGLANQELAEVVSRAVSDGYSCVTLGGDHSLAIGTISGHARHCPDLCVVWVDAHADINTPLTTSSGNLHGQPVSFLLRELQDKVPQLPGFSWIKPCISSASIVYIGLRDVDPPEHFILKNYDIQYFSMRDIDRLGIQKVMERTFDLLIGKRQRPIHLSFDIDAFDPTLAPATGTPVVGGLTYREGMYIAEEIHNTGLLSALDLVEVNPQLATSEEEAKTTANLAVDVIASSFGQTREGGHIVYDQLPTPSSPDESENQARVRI

[7] = biological target: T4, Proteasome subunit beta (Trypanosoma cruzi) (UniProt O96673); assay: Trypanosoma cruzi proteasome chymotrypsin-like activity (TcProtChymo) assay.; also: in the data most compounds retested in dose-response had high values; assay type: functional; conditions: 9.37 µM
T4 sequence (whole entry): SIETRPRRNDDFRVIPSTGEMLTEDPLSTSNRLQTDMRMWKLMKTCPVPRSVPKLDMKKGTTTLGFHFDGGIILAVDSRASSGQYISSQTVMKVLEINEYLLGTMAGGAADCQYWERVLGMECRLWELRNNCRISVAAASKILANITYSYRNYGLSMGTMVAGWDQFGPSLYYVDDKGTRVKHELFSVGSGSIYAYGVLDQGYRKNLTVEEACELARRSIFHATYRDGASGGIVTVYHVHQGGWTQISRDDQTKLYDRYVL

Homo sapiens = organism: Homo sapiens; assay: To identify inhibition of the IFN signalling (Jak-Stat) pathway via expression of an eGFP reporter gene under the control of an IFN-stimulated response element (ISRE) containing MxA promoter.; assay type: functional; conditions: 30 µM
[8] = biological target: Shiga toxin 2 (Escherichia coli O157:H7) (UniProt P09385+P09386); assay: E. coli 0.157:H7 Shiga Toxin SOP - stx2 screening assay; assay type: functional; conditions: 30 µM
[9] = biological target: T5, Tyrosyl-tRNA synthetase, putative (Trypanosoma cruzi (strain CL Brener)) (UniProt Q4DSP6); assay: Trypanosoma cruzi tyrosyl tRNA synthetase (TcYRS) _High Tyrosine SOP; assay type: functional; conditions: 30 µM; also: in the data most compounds retested in dose-response had high values
T5 sequence (whole entry): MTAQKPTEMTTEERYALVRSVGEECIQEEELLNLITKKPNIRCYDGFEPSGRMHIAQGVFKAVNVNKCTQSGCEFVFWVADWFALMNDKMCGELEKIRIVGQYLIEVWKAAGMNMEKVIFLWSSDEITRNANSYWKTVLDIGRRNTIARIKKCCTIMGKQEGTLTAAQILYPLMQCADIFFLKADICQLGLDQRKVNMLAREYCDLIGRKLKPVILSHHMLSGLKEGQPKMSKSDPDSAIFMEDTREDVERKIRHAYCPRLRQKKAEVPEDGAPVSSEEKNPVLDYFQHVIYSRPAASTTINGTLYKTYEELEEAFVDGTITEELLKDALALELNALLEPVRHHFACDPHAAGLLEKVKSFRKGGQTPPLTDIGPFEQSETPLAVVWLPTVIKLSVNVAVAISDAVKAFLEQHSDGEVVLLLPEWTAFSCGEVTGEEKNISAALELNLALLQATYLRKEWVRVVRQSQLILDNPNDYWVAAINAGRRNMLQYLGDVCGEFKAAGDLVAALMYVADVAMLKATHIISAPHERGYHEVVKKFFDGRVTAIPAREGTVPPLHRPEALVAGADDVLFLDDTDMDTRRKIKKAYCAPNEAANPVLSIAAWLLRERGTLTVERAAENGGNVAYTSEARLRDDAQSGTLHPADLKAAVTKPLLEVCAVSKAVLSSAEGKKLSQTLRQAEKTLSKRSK

[10] = biological target: T5, Tyrosyl-tRNA synthetase, putative (Trypanosoma cruzi (strain CL Brener)); assay: Trypanosoma cruzi tyrosyl tRNA synthetase (TcYRS) SOP; assay type: functional; conditions: 30 µM
[11] = biological target: Chromo domain-containing protein 1 (Saccharomyces cerevisiae (strain ATCC 204508 / S288c) (Baker's yeast)) (UniProt P32657); assay: ScCHD-1 Enzyme Inhibition Assay; assay type: functional; conditions: 30 µM; also: in the data most compounds retested in dose-response had high values
Sequence of Chromo domain-containing protein 1 (Saccharomyces cerevisiae (strain ATCC 204508 / S288c) (Baker's yeast)) (P32657 whole entry, the tested form may be a part): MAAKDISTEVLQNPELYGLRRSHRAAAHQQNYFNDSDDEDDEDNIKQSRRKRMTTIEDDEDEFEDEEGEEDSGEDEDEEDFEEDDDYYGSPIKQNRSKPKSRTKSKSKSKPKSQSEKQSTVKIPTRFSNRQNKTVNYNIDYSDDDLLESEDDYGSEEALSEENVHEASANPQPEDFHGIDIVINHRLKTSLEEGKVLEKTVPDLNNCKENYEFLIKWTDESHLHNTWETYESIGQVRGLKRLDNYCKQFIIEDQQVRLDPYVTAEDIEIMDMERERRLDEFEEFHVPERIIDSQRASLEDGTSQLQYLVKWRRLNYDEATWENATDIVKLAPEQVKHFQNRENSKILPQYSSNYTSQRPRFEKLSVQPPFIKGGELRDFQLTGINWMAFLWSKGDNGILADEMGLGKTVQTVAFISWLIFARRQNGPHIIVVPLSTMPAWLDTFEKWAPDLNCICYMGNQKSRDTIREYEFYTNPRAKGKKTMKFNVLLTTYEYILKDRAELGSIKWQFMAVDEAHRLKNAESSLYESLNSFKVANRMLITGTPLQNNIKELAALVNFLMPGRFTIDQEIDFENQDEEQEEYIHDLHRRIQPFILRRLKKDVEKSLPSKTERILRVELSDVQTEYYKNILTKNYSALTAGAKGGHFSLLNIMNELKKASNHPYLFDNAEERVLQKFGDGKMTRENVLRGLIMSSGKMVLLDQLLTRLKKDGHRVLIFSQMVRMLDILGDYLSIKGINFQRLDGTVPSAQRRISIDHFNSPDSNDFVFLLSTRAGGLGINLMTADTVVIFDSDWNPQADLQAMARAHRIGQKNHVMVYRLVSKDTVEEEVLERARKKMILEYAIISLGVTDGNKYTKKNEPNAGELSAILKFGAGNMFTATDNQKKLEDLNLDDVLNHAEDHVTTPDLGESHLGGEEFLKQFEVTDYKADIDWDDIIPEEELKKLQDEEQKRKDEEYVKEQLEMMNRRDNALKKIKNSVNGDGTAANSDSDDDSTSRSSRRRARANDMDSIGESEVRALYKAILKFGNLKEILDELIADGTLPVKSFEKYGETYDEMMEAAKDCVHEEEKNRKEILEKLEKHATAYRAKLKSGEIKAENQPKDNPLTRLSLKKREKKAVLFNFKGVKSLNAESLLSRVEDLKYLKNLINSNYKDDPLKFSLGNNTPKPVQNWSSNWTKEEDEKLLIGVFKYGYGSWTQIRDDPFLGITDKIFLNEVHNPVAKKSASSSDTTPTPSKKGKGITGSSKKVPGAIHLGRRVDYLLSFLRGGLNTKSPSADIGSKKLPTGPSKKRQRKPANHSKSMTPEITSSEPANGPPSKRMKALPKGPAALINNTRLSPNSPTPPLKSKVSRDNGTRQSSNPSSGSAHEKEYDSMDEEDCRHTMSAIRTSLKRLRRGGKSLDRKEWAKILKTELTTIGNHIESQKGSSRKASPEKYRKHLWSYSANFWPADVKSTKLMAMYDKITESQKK

Sequence of Sialic acid-binding Ig-like lectin 9 (Homo sapiens) (Q9Y336 whole entry): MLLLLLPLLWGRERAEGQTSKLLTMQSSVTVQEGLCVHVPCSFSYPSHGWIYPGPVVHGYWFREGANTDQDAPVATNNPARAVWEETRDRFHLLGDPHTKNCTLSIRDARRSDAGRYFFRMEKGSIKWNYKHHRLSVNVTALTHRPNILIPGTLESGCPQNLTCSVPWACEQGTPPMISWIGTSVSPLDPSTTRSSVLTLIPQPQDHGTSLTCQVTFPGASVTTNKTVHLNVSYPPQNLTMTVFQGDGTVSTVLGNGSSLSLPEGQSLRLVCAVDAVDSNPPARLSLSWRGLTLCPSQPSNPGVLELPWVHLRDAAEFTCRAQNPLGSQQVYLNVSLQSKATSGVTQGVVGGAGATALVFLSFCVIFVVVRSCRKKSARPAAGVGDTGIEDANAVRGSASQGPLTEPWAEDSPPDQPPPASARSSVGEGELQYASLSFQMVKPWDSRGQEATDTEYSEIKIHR
Sequence of Protein translocase subunit SecA (Escherichia coli (strain K12)) (P10408 whole entry): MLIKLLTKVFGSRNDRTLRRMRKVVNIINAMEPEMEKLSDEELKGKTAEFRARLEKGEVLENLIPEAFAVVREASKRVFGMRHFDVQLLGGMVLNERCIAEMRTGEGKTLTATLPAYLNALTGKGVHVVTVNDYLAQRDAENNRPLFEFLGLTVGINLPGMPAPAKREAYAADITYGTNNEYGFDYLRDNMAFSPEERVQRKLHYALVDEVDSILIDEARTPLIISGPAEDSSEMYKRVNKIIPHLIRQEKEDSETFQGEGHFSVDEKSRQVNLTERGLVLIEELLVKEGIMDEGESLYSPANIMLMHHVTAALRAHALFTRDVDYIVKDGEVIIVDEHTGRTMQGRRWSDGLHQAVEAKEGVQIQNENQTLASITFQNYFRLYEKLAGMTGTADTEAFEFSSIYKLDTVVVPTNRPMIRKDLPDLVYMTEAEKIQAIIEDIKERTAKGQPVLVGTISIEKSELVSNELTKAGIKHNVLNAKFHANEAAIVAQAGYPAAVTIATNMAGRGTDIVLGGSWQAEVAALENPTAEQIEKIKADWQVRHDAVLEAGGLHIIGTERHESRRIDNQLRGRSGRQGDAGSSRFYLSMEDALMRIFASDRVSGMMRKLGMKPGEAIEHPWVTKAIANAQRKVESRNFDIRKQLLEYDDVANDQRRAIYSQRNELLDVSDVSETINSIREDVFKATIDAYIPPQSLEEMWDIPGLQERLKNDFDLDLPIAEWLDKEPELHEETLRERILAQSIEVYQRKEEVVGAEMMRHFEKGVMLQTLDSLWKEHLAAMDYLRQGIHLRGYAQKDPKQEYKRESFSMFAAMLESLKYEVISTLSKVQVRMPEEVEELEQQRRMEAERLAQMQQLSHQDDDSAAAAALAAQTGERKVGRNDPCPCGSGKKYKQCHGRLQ

| Structure (SMILES) | Percent Effect [1] [%] | Percent Effect [2] [%] | Percent Effect [3] [%] | Percent Effect [4] [%] | Percent Effect [5] [%] | Percent Effect (Trypanosoma cruzi) [%] | Percent Effect [6] [%] | Percent Effect [7] [%] | Percent Effect (Homo sapiens) [%] | Percent Effect [8] [%] | Percent Effect [9] [%] | Percent Effect [10] [%] | Percent Effect [11] [%] |
| --- | --- | --- | --- | --- | --- | --- | --- | --- | --- | --- | --- | --- | --- |
| c1cncc(OC[C@@H]2CC[C@H]3[C@H](CCN3Cc3cccs3)O2)c1 | -2.2 | 5.33 | -2.1 | 4.9 | -3.46 | -2.56 | 2.1 | -0.969 | -0.872 | -5.68 | 2.13 | 8.97 | 2.16 |
| CN1CCC2(CC1)CNC(=O)c1ccccc1O2 | -3.91 | 6.76 | -2.4 | 13.4 | 4.99 | -5.34 | 0.232 | 10.3 | 1.44 | 12.6 | 6.45 | 6.49 | -6.62 |
| O=C(NCc1ccccn1)[C@]12COC[C@H]1CN(C1CCC1)C2 | -2.39 | 18.7 | -4.34 | 0.454 | 0.409 | 3.86 | 85.8 | 10.9 | -5.18 | -15.4 | 3.12 | 10 | -7.8 |
